# Measurements: ChEMBL document CHEMBL4513216, “Probing the Open Global Health Chemical Diversity Library for Multistage-Active Starting Points for Next-Generation Antimalarials” (ACS Infect Dis, 2020)
# Screen size: about 69,000 compounds; about 8,600 (12%) showed an effect of 50% or more. Only a selection was taken, and strong results are over-represented in it overall.
# Test system: Plasmodium berghei
# Assay: Screen against P. berghei liver stage (PbLuc), transformed with Luciferase, at 10uM
# Format: functional, HepG2
# Settings: tested at 10 uM
row,Compound,INHIBITION [%]
1,Cc1ccc(CNC(=O)c2cc(CN3CCC(O)CC3)on2)s1,13.7
2,Cc1ccc(C(=O)N2CCn3c(COCC4CC4)cnc3C2C)nc1 (centres undefined),39.3
3,Cc1ccc(NC(=O)c2ccc(=O)n(CC(=O)NC3CCCC3)n2)cc1,16.2
4,COc1ccc2c(c1)C1(CCNCC1)CC2NC1CC1 (centres undefined),94.6
5,Cc1nc(CN(C)C)cc(N2CCCC(COc3ccc(F)cc3)C2)n1 (centres undefined),79.5
6,COc1cccc2c1N(CC(=O)Nc1ccc(Cl)cn1)CCC2,33.1
7,CN1N=C(C(=O)N2CCCC(CCc3c(F)cccc3F)C2)CCC1=O (centres undefined),0.139
8,Cc1ccc(C(=O)N2Cc3c(CN4CCCCC4)nn(C)c3C2)cc1C,65.4
9,NCCN1C(=O)CC[C@H]2CN(Cc3ccc4occc4c3)CC[C@H]21,30.3
10,CC(C)C(CNC(=O)Nc1cn[nH]c1)N1CCOCC1 (centres undefined),7.67
11,CC(C)c1nn(C)c(Cl)c1CNCC(O)c1cccc(F)c1 (centres undefined),42
12,O=C1CC(N(C(=O)c2ccc(F)c(F)c2)C2CC2)C(=O)N1 (centres undefined),15.3
13,CN1CCO[C@@H]2CN(S(=O)(=O)c3ccccc3)CC[C@@H]2C1,4.02
14,c1cc(-c2nc3c(c(NCCn4ccnn4)n2)CCNCC3)ccn1,72.1
15,CC(=O)Nc1ncc(S(=O)(=O)N2CCC(C)CC2)s1,61.2
16,CCC(=O)Nc1c(C)nn(COc2cccc(F)c2)c1C,26.7
17,CSc1ncc(C(=O)N2C[C@@H]3CC[C@H]2CN(S(=O)(=O)N(C)C)C3)cn1,-9.92
18,Cc1cncc(Oc2ccc(CO)cc2)n1,44.3
19,CN1C(=O)C2(NC(=O)c3ccccc3O2)c2ccccc21 (centres undefined),34
20,Cc1cc(-c2cnc(N3CCCC3)nc2-c2ccc(C)s2)on1,32.3
21,CCNC(=O)C1CCN(c2cc(CC)nc3ccnn23)C1 (centres undefined),52.2
22,CN(C)C(=O)CO[C@H]1CN(Cc2ccoc2)[C@@H]2COC[C@H]12,39.5
23,O=C(CC1CC1)N1CCC2(COCc3cnc(N4CCOCC4)nc32)C1 (centres undefined),61.4
24,Fc1cnc(N2CCC3(CCCN(c4nncs4)C3)C2)nc1 (centres undefined),4.68
25,CCCc1nnc(N2CCC(N3CCCC3)CC2)o1,79.8
26,COc1ccc(OCc2cc(C(=O)N3CCC(O)CC3)n[nH]2)c(Cl)c1,-3.75
27,Cc1noc(C)c1CC(=O)Nc1ccn(CC(N)=O)n1,37.6

row,Compound,INHIBITION [%]
1,CN(C)CCOCC1CN(Cc2ccncc2)Cc2nnn(C)c21 (centres undefined),3.58
2,Cc1csc(CN2C[C@@H]3CN(CC4CCOCC4)CCO[C@@H]3C2)n1,47.5
3,CCCNc1nnc(S(=O)(=O)CCOCC)s1,5.05
4,c1ccc([C@@H]2CN(Cc3ccncc3)C[C@H]2c2cc[nH]n2)cc1,27.2
5,Cc1ccc(O[C@@H]2C[C@H]3CN(C(=O)Cc4ccccn4)CCN3C2)cc1,84.7
6,CC(C)c1nc(CN(C)Cc2ncccc2C(=O)O)cs1,15.7
7,COc1nc2c(cc1C(=O)NCCc1nc3c(s1)CCC3)CCC2,-6.04
8,CS(=O)(=O)c1cn[nH]c1C1CCCN(C(=O)CN2CCOCC2)C1 (centres undefined),20.8
9,CCc1ccc(CN(C)Cc2nc(COc3ccccc3)no2)nc1,29.6
10,CC(Cn1cccn1)NC(=O)NCc1cccnc1OC(C)C (centres undefined),11.2
11,Cc1nccc(C(=O)N2CCCC2c2noc(C(C)C)n2)n1 (centres undefined),22.6
12,O=C(N[C@@H]1CC[C@@H](n2ccnc2)[C@@H]1O)c1cc2c(s1)CCC2,9.93
13,CO[C@H]1CN(C(C)C)C[C@@H]1NC(=O)Nc1ccc(C(F)(F)F)cc1,40.3
14,Cc1ccc(CNC(=O)N2CCc3ccccc3C2CO)s1 (centres undefined),28.7
15,CCC(=O)NC1CCCN(Cc2ccc(NC(C)=O)cc2)C1 (centres undefined),27.6
16,Cc1nn(C)c(N(C)C)c1CNCc1cccc(Cn2cncn2)c1,-17.6
17,O=S(=O)(N1CCCC1)N1CCN(CC2CCCO2)CC1 (centres undefined),33.4
18,CNC(=O)CN1CC[C@H]2CN(C(=O)c3ccccc3F)C[C@H]2C1,19.4
19,O=C(c1ccncc1)N1CCC(Cc2cnc3[nH]ccc3c2)CC1,33.7
20,O=C(Nc1cccc(N2CCCC2)c1)C1CCCN1c1nccs1 (centres undefined),48.9
21,O=C(O)c1cccc2c(Br)cccc12,73.9
22,COc1ccc(-c2cccc(CC3(C(=O)O)CCOCC3)c2)cc1,29.2
23,CC(C)Cn1cc(NC(=O)N2CCCC2)cn1,-37.8
24,Cc1ccsc1C(=O)N1CC2CC1(C(=O)NCC1CC1)C2,23.5
25,CCCOC(=O)NCCC1CN(c2cnn(C)c(=O)c2)CCO1 (centres undefined),45.3
26,CC(=O)N1CC(C(=O)NC(C)c2cnn(C)c2C)C1 (centres undefined),8.57
27,Cc1cccc2c1nc1n2[C@@H](CNC(=O)NC(C)C)COC1,11.6
